Measured values from PubChem BioAssay (Tox21).
“And” between values parts separate entries of the source, which are not always exact repeats. Identical values can stand only once. Results filed as inconclusive are left out. The source made the active and inactive calls. The call rests on the fitted dose curve.

Experiment: qHTS assay to identify small molecule antagonists of the sonic hedgehog signaling (Shh) pathway (AID 1259369); further: nearly all actives have a fitted effect of over 45% in size
Conditions: NIH/3T3 Gli1-Luc reporter, Shh antagonist, luminescence 24 h; series mostly up to 92.4 µM; activity change, negative = inhibition: at the top concentration
From the text: U.S. Tox21 Program National Center for Advancing Translational Sciences [NCATS] NIH Chemical Genomics Center [NCGC] U.S. Environmental Protection Agency [EPA] National Institutes of Environmental Health Sciences [NIEHS] National Toxicology Program [NTP] U.S. Food and Drug Administration [FDA] Tox21 Assay Overview: The sonic hedgehog (Shh) pathway is essential for normal embryonic development. Dysregulation of the Shh pathway can cause severe developmental defects in organs. Therefore chemicals that interfere with the pathway are potential developmental toxicants. A cell line designated 3T3Gli1-Luc (DMB/OARSA/CFSAN/FDA, Laurel, MD), a NIH/3T3 derived clone containing stably integrated Gli1-Luc reporter is used to detect chemical interference of the Shh pathway, by changes in the expression of the firefly Luc gene under the control of the Gli1 transcriptional response element. This cell line was used to screen Tox21 libraries for identifying and prioritizing the potential developmental toxicants that interfere Shh pathway. Conditioned medium-stimulated mode was used to screen for chemicals inhibiting Shh signaling.
Tox21 Assay Protocol Summary: 3T3 Gli1-Luc cells were dispensed at 2,000 per well in 5uL of culture medium into white solid bottom 1536-well plates (Greiner Bio-One, Monroe, NC) using a Multidrop Combi (Thermo Scientific, Waltham, MA) dispenser. The assay plates were incubated at 37 C and 5% CO2 for 4hr, and then 23nL of compounds dissolved in DMSO and positive control were transferred using a Pintool station (Wako, San Diego, CA). The compound transfer was followed by the addition of 1ul conditioned medium or assay buffer using two separate tips of Flying Reagent Dispenser (FRD, Aurora Discovery, San Diego, CA). The assay plates were incubated at 37C and 5% CO2 for 24hr. For luciferase read, 4uL of Amplite Luciferase reporter gene assay reagent (AAT Bioquest, Inc. Sunnyvale, CA) was added to each well of the assay plates using FRD and incubated at room temperature for 30min. The luminescence signal was measured using a ViewLux plate reader (Perkin Elmer, Shelton, CT).
On the % scale 0 is the no-effect control and ±100 the full control effect; potency means the concentration at half of the fitted maximal effect.

| Compound | activity change, negative = inhibition | Potency |
| --- | --- | --- |
| CNc1ccc([N+](=O)[O-])cc1 | 0% (inactive) |  |
| Cc1c(C)c2c(c(C)c1OC(=O)c1cccnc1)CC[C@@](C)(CCC[C@H](C)CCC[C@H](C)CCCC(C)C)O2 | 13.1% [at 42.5 µM] (inactive) |  |
| CCCCC(CC)COC(=O)CCCCC(=O)OCc1ccccc1 (stereo not given) | 11.7% (inactive) |  |
| O=C1NC(=O)[C@@H]2CC=CC[C@H]12 | -11.6% (inactive) |  |
| Cc1cc(C(C#N)c2ccc(Cl)cc2)c(Cl)cc1NC(=O)c1cc(I)cc(I)c1O (stereo not given) |  | 26.6 µM (active) |
| O=C1CCc2cc(OCCCCc3nnnn3C3CCCCC3)ccc2N1 |  | 10.6 µM (active) |
| CC(C)(C)CC(C)(C)c1ccc(Nc2ccc(C(C)(C)CC(C)(C)C)cc2)cc1 | -12.5% [at 8.39 µM] (inactive) |  |
| CCC(=O)C(=O)CC | 25.8% (inactive) |  |
| OC1CCCc2ccccc21 (stereo not given) | 0% (inactive) |  |
| Cc1cc(C(C)(C)C)cc(C)c1CC1=NCCN1 | -1.99% [at 42.5 µM] (inactive) |  |
| O=S(=O)(O)c1ccc(Nc2nc(Nc3ccc(/C=C/c4ccc(Nc5nc(Nc6ccc(S(=O)(=O)O)cc6)nc(N(CCO)CCO)n5)cc4S(=O)(=O)O)c(S(=O)(=O)O)c3)nc(N(CCO)CCO)n2)cc1 | -8.21% [at 42.5 µM] (inactive) |  |
| COC1=C(OC)C(=O)C(CCCCCCCCCCO)=C(C)C1=O | -17.3% [at 42.5 µM] (inactive) |  |
| O=C(O)Cc1ccccc1Nc1c(Cl)cccc1Cl |  | inactive |
| C=CCCC(=O)/C=C/C1C(C)=CCCC1(C)C (stereo not given) | -2.9% (inactive) |  |
| C/C=C/C=C/COC(=O)C(C)C |  | 30.6 µM (active) |
| Oc1cc(Cl)cc(Cl)c1Cl |  | 31.4 µM (active) |
| Cc1c(N)cccc1C(F)(F)F | 11.6% [at 42.5 µM] (inactive) |  |
| CC1(C)[C@@H](O)CC[C@]2(C)[C@H]3C(=O)C=C4[C@@H]5C[C@@](C)(C(=O)O)CC[C@]5(C)CC[C@@]4(C)[C@]3(C)CC[C@@H]12 | 15.8% (inactive) |  |
| Cc1c(C)c([N+](=O)[O-])c(C(C)(C)C)c([N+](=O)[O-])c1C | -21.8% (inactive) |  |
| Cc1cccc(C(=O)O)c1O | 3.52% [at 42.5 µM] (inactive) |  |

| Compound | activity change, negative = inhibition | Potency |
| --- | --- | --- |
| OC12N=C(c3ccccc3)SC1Cc1cc(Cl)ccc12 (stereo not given) | -34.6% (inactive) |  |
| COC(=O)c1ccccc1C | 10.3% (inactive) |  |
| Cc1ccc(C(=O)O)cc1 | -3.5% (inactive) |  |
| CCCCCCOC(=O)C(C)CC (stereo not given) | 5.58% (inactive) |  |
| OC/C=C/CO | 1.54% (inactive) |  |
| CCCCCCCCCCCCOC(=O)c1ccc(O)cc1 | 23.9% (inactive) |  |
| CN(C)[C@@H](CCOc1cccc2ccccc12)c1ccccc1 |  | 29.8 µM (active) |
| C=CC(C)(CCC=C(C)C)OC=O (stereo not given) | -21.3% (inactive) |  |
| C#C[C@]1(O)CC[C@H]2[C@@H]3[C@H](C)CC4=C(CCC(=O)C4)[C@H]3CC[C@@]21C |  | 29.8 µM (active) |
| CCCCCCCCCCCCCC[N+](C)(C)Cc1ccccc1 |  | 349 nM (active) and 422 nM (active) |
| Cc1ccc(C(C)C)cc2c(C)ccc1-2 | 1.92% [at 42.5 µM] (inactive) |  |
| ClCCl | 11.7% (inactive) |  |
| CC1(C)CCC[C@]2(C)[C@H]3CCO[C@]3(C)CC[C@@H]12 | 0.963% (inactive) |  |
| COc1ccc(NC(=O)CC(C)=O)cc1 | 8.55% (inactive) |  |
| O=C(O)c1ccc2cc(C(=O)O)ccc2c1 | 11.1% (inactive) |  |
| O=[N+]([O-])c1ccc(O)cc1C(F)(F)F | 0% (inactive) |  |
| CC1=Nc2ccccc2C1(C)C | 1.68% (inactive) |  |
| CCC(COC(=O)CCS)(COC(=O)CCS)COC(=O)CCS | 26.2% (inactive) |  |
| CCCCNS(=O)(=O)c1ccc(C)cc1 | -29.4% (inactive) |  |
| CCN1C(=O)c2ccccc2C1Nc1ccc(OCCN2CCCCC2)cc1 (stereo not given) |  | 13.3 µM (active) |
